From PubChem BioAssay (NCI)
The panel holds about 79,000 compounds, 15% with a hit somewhere; the sample as a whole holds those more often. Active and inactive are the calls of the source. No stated cut-off is given here; in the data, active means growth inhibition above about 70%; inactive means the rest.

Tests used:
[1] = NCI Yeast Anticancer Drug Screen. Data for the rad52 strain (AID 147);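 further: 0% = growth of vehicle-treated control cultures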; settings: S. cerevisiae rad52 mutant growth inhibition, active compounds read high
Method in brief: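 Yeast strain carrying a DNA damage repair alteration was exposed to test compounds. Growth inhibition was measured relative to vehicle-treated controls.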

[2] = NCI Yeast Anticancer Drug Screen. Data for the wt1 strain (AID 149);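 further: 0% = growth of vehicle-treated wt1 cultures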; settings: S. cerevisiae wt1 strain (SPY 50644) growth inhibition, active compounds read high
Method in brief: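 Compounds are added to wt1 yeast cultures. Growth is then measured. Inhibition is expressed relative to vehicle-treated controls.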

[3] = NCI Yeast Anticancer Drug Screen. Data for the rad50EPP+ strain (AID 151);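 further: 0% = growth of vehicle-treated control cultures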; settings: S. cerevisiae rad50 mutant strain, active compounds read high
Method in brief: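 Yeast strain carrying rad50 alteration (rad50EPP+) exposed to compounds; growth inhibition measured relative to vehicle-treated controls.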

[4] = NCI Yeast Anticancer Drug Screen. Data for the mgt1 strain (AID 153); settings: S. cerevisiae mgt1 mutant growth inhibition, active compounds read high
Method in brief: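 Yeast mgt1 strain (DNA repair/cell-cycle alteration panel) exposed to compounds; growth inhibition measured relative to vehicle-treated controls.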

[5] = NCI Yeast Anticancer Drug Screen. Data for the rad50 strain (AID 155);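 further: 0% = growth of vehicle-only cultures of the same strain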; settings: S. cerevisiae rad50 strain growth inhibition, active compounds read high
Method in brief: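 Inhibition values express reduced yeast growth in compound-treated cultures relative to vehicle-treated controls.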

[6] = NCI Yeast Anticancer Drug Screen. Data for the mec2-1 strain (AID 157); settings: S. cerevisiae mec2-1 strain, active compounds read high
Method in brief: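 mec2-1 yeast strain, carrying an alteration in DNA damage repair or cell cycle control, was exposed to compounds; growth inhibition was measured relative to vehicle-treated controls.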

[7] = NCI Yeast Anticancer Drug Screen. Data for the rad14 strain (AID 159);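 further: 0% = growth of vehicle-treated control cultures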; settings: S. cerevisiae rad14 strain growth inhibition, active compounds read high
Method in brief: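 A mutant yeast strain defective in DNA damage repair is treated with compound; inhibition of its growth is scored against untreated, vehicle-exposed cultures.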

[8] = NCI Yeast Anticancer Drug Screen. Data for the sgs1 mgt1 strain (AID 161);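 further: 0% = growth of cultures given vehicle only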; settings: S. cerevisiae sgs1 mgt1 strain, active compounds read high
Method in brief: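 Yeast cells carrying a defined DNA-repair defect were exposed to test compounds. Growth inhibition was measured relative to vehicle-treated controls.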

[9] = NCI Yeast Anticancer Drug Screen. Data for the CLN2oe strain (AID 163);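 further: 0% = growth of vehicle-only control cultures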; settings: S. cerevisiae CLN2oe strain, active compounds read high
Method in brief: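 Yeast cells carrying a defined cell-cycle control alteration were exposed to test compounds. Growth inhibition was scored against vehicle-treated control cultures.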

[10] = NCI Yeast Anticancer Drug Screen. Data for the cln2 rad14 strain (AID 165);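 further: 0% = growth equal to vehicle treated cultures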; settings: S. cerevisiae cln2 rad14 strain, active compounds read high
Method in brief: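 Yeast carrying cln2 and rad14 alterations (cell cycle control and DNA damage repair) were exposed to compounds. Growth inhibition was measured against vehicle-treated controls.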

[11] = NCI Yeast Anticancer Drug Screen. Data for the bub3 strain (AID 167); settings: S. cerevisiae bub3 mutant strain, active compounds read high
Method in brief: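 Steps: expose the mutant yeast strain to compound; grow alongside vehicle-treated cultures; measure growth; express inhibition against the vehicle cultures.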

[12] = NCI Yeast Anticancer Drug Screen. Data for the wt2 strain (AID 169);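 further: 0% = growth of vehicle-treated yeast cultures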; settings: S. cerevisiae wt2 strain growth inhibition, active compounds read high
Method in brief: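 Yeast cells were exposed to test compounds, and growth inhibition was measured relative to vehicle-treated controls.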

[13] = NCI Yeast Anticancer Drug Screen. Data for the mlh1 strain (AID 171);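 further: 0% = growth of vehicle-treated control cultures of the same strain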; settings: S. cerevisiae mlh1 strain growth inhibition, active compounds read high
Method in brief: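 Yeast carrying a defined genetic alteration in DNA damage repair or cell cycle control were exposed to test compounds. Growth inhibition was measured relative to vehicle-treated controls.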

[14] = NCI Yeast Anticancer Drug Screen. Data for the sgs1 strain (AID 173);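 further: 0% = growth of vehicle-only control cultures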; settings: S. cerevisiae sgs1 mutant, active compounds read high
Method in brief: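 Yeast mutant strains carrying defined defects in DNA damage repair or cell cycle control were exposed to test compounds. Growth inhibition was scored against vehicle-treated controls.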

[15] = NCI Yeast Anticancer Drug Screen. Data for the mlh1 rad18 strain (AID 175); settings: S. cerevisiae mlh1 rad18 strain growth inhibition, active compounds read high
Method in brief: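 Growth inhibition of the yeast strain was measured after compound exposure and expressed relative to vehicle-treated controls. The strain carries defined defects in DNA damage repair.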

[16] = NCI Yeast Anticancer Drug Screen. Data for the rad18 strain (AID 177); settings: S. cerevisiae rad18 mutant growth inhibition, active compounds read high
Method in brief: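 Yeast carrying a defined DNA damage repair alteration were exposed to compounds. Growth inhibition was expressed relative to vehicle-treated controls.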

[17] = at 5.0 µM (retest, dose inferred, filed as 0.5)
[18] = at 50.0 µM (retest, dose inferred, filed as 5.0)

Measured: growth inhibition

OC(CC(O)(C(F)(F)F)C(F)(F)F)c1ccc(C(O)CC(O)(C(F)(F)F)C(F)(F)F)cc1 (stereo not drawn)
inactive: [1]; at 1.2 µM 47% | [1]; at 3.7 µM 64% | [2]; at 1.2 µM 23% | [2]; at 3.7 µM 32% | [3]; at 1.2 µM -2% | [3]; at 3.7 µM 0% | [3]; at 11.0 µM 9% | [3]; at 33.0 µM 25% | [3]; at 100.0 µM 60% | [4]; at 1.2 µM 22% | [4]; at 3.7 µM 22% | [5]; at 1.2 µM 35% | [5]; at 3.7 µM 50% | [5]; [17] 36% | [6]; at 1.2 µM 18% | [6]; at 3.7 µM 38% | [6]; [17] 42% | [7]; at 1.2 µM 26% | [7]; at 3.7 µM 19% | [8]; [17] 26% | [9]; at 1.2 µM 3% | [9]; at 3.7 µM 68% | [10]; [17] 68% | [11]; at 1.2 µM -2% | [11]; at 3.7 µM 37% | [11]; [17] 15% | [12]; at 1.2 µM -1% | [12]; at 3.7 µM 17% | [13]; at 1.2 µM 19% | [13]; at 3.7 µM 11% | [14]; at 1.2 µM 26% | [14]; at 3.7 µM 26% | [15]; [17] 47% | [16]; at 1.2 µM 40% | [16]; at 3.7 µM 41%
active: [1]; at 11.0 µM 95% | [1]; at 33.0 µM 99% | [1]; at 100.0 µM 99% | [2]; at 11.0 µM 94% | [2]; at 33.0 µM 99% | [2]; at 100.0 µM 100% | [4]; at 11.0 µM 91% | [4]; at 33.0 µM 99% | [4]; at 100.0 µM 99% | [5]; at 11.0 µM 92% | [5]; at 33.0 µM 98% | [5]; [18] 100% | [5]; at 50.0 µM 99% | [5]; at 100.0 µM 92% | [6]; at 11.0 µM 94% | [6]; at 33.0 µM 99% | [6]; [18] 100% | [6]; at 50.0 µM 99.5% | [6]; at 100.0 µM 99% | [7]; at 11.0 µM 95% | [7]; at 33.0 µM 99% | [7]; at 100.0 µM 99% | [8]; [18] 100% | [8]; at 50.0 µM 99.5% | [9]; at 11.0 µM 99% | [9]; at 33.0 µM 99% | [9]; at 100.0 µM 100% | [10]; [18] 100% | [10]; at 50.0 µM 99.2% | [11]; at 11.0 µM 95% | [11]; at 33.0 µM 99% | [11]; [18] 100% | [11]; at 50.0 µM 99.5% | [11]; at 100.0 µM 99% | [12]; at 11.0 µM 98% | [12]; at 33.0 µM 99% | [12]; at 100.0 µM 100% | [13]; at 11.0 µM 90% | [13]; at 33.0 µM 99% | [13]; at 100.0 µM 99% | [14]; at 11.0 µM 87% | [14]; at 33.0 µM 99% | [14]; at 100.0 µM 99% | [15]; [18] 99% | [15]; at 50.0 µM 99.3% | [16]; at 11.0 µM 91% | [16]; at 33.0 µM 98% | [16]; at 100.0 µM 97%
